TDP1 cell CPT – DT40-hTDP1 cell growth loss with CPT | chicken DT40 Tdp1-/-;hTDP1 cells + 20 nM CPT, ATP luminescence, 48 h | Potency, µM (doses to about 46.2 µM), for the others: at the top dose activity change, negative = growth inhibition, hits mostly inhibitors | 12% of 420,000 active; further: on the % scale 0 is the no-effect control and ±100 the full control effect; nearly all actives have a fitted effect of over 55% in size
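Chicken DT40 Tdp1-/- cells stably complemented with human TDP1 were seeded at 400 cells/well in medium containing 20 nM camptothecin, exposed to pin-transferred compounds, and grown at 37 °C for at least 48 hr. Viability was read as ATP luminescence.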
S2 tox – cell viability loss in ATXN counter-screen. S2 cells (HEK-293 line with an ATXN2-luciferase reporter) viability, CellTiter-Fluor protease fluorescence, 24 h. Potency, µM (highest dose often 56.7 µM), hits mostly cytotoxic. 0.49% of 400,000 active; further: nearly all actives have a fitted effect of over 40% in size
TGFb inhibitor – blocks TGF-b signaling. HepG2 CAGA-GFP TGF-b/SMAD3 reporter, GFP fluorescence, 18 h; TGF-beta stimulated, 500 pg/mL final. Potency, µM (titrated, usually from 46.1 µM), for inactives: top-dose activity, negative = inhibition, usual class: inhibitors. 1.2% of 410,000 active. AID 588855; further: on the % scale 0 is the no-effect control and ±100 the full control effect; nearly all actives have a fitted effect of over 65% in size
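TGF-beta reporter screen: HEPG2 CAGA-GFP, 1% FBS, 500 pg/mL TGF-beta final, 18 h; per-cell GFP summed per well; curves fitted and categorized by class.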
ATXN2 expr inh – inhibitors of ATXN2 expression; HEK-293 ATXN2-luciferase reporter, luminescence, 24 h; Potency, µM (titrated, usually from 57 µM), for the others: at the top dose activity change, negative = inhibition, actives largely listed as inhibitors; 0.72% of 360,000 active; AID 1745845; further: on the % scale 0 is the no-effect control and ±100 the full control effect; nearly all actives have a fitted effect of over 55% in size
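qHTS (up to 57 uM final) was run with 24 h compound exposure of reporter cells at 37 °C. Each well was multiplexed: SteadyGlo luminescence measured ATXN2-luciferase expression after a fluorogenic Gly-Phe-AFC viability readout (25 uM final).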
DT40 TDP1 no CPT – qHTS for Inhibitors of human tyrosyl-DNA phosphodiesterase 1 (TDP1): qHTS in cells in absence of CPT; Potency, µM (titrated, usually from 46.2 µM), inactives show at the highest dose activity change, negative = growth inhibition, most hits filed as inhibitors; AID 686978, 2013; 15% of 420,000 active; DT40 Tdp1-/- hTDP1 cells, no CPT, ATP luminescence, 48 h; further: on the % scale 0 is the no-effect control and ±100 the full control effect; nearly all actives have a fitted effect of over 55% in size
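Growth of hTDP1-complemented DT40 Tdp1-knockout cells is measured by ATP luminescence after at least 48 hr compound exposure at 37 °C, with DMSO substituting for the 20 nM CPT used in the parallel screen.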
HepG2 viability – counter-screen for TGF-b inhibitors: cytotoxicity in HepG2 cells; AID 588856; Potency, µM (series often up to 46.1 µM), inactives show top-dose activity change, negative = cytotoxicity, most hits filed as cytotoxic; HepG2 CAGA-GFP viability, ATP luminescence, 18 h; 0.76% of 410,000 active
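CellTiter-Glo luminescence gave cytotoxicity after 18 hours at 37 degrees C. The cells were HepG2 CAGA-GFP in 1% FBS DMEM, stimulated with 500 pg/mL TGF-beta after compound addition. %Activity was normalised to no-cell wells (complete cell-killing) and DMSO (no toxicity), and curves were fitted and classified.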
* = called active by the depositor; i = inactive; ? = inconclusive; nt = no result given. Sampled rows, rich in hits. Any-hit rate of the full collection: about 17%. The call rests on the fitted dose curve; in most records, active means well fitted curve in the direction sought with a large enough effect; inconclusive means small, poorly fitted or top-dose-only effect, or another doubt; inactive means no such curve, though single readings can be large; an effect the other way counts as inactive or inconclusive. Potency means the concentration at half of the fitted maximal effect.

SMILES	TDP1 cell CPT	S2 tox	TGFb inhibitor	ATXN2 expr inh	DT40 TDP1 no CPT	HepG2 viability
COc1ccc(CCNCCC(c2ccccc2)c2ccccc2)cc1OC	18.4µM*	?	?	nt	18.4µM*	12.6µM*
O=C(NCc1cccnc1)C1Cc2c(-c3ccc(Cl)cc3)ccnc2O1 (stereo unspecified)	5.8µM*	i	13.3%	-23.5%	8.2µM*	-13.4%
COc1ccc(NC(=O)c2cccc(S(=O)(=O)NCc3ccco3)c2)c(OC)c1	-23.2%	i	-14.0%	-1.8%	?	-4.1%
CN(C)S(=O)(=O)c1cccc(NC(=S)N2CCc3ccccc32)c1	?	?	?	-7.5%	?	-28.2%
COc1ccccc1/C=N/NC(=O)C(=O)Nc1ccccc1OC(F)(F)C(F)F	?	i	-2.4%	5.2%	?	8.9%
COc1ccc(Cl)c2c1[nH]c1nc(SCc3ccccn3)nnc12	?	i	?	111.9%	25.9µM*	5.3%
COc1ccc(CNC(=O)c2c3c(nc4ccccc24)C(=O)N(C2CCCCC2)C3)c(OC)c1	-1.8%	i	1.2%	13.9%	3.3%	-16.6%
Cc1nc(N2CCN(c3ccccn3)CC2)c2c(C)c(C(=O)Nc3ccccc3F)sc2n1	?	i	6.8%	-5.5%	16.4µM*	5.2%
COc1ccccc1C(=O)NCCSCc1ccccc1Cl	-11.3%	i	-9.2%	-3.2%	?	8.0%
COc1ccc(NC(=O)C2CCN(c3nc(-c4ccc(OC)cc4)no3)CC2)cc1	?	i	-9.8%	-9.1%	?	-4.5%
Cc1ccc(S(=O)(=O)CCNC(=O)Cc2ccccc2)cc1	20.6µM*	i	8.4%	-10.5%	?	3.1%
COCCNC(=O)CSc1nc(-c2ccccc2)c(-c2ccccc2)o1	11.6µM*	i	-21.9%	-28.2%	?	-19.8%
CCc1cc(=O)oc2c3c(cc(OCC(=O)NC4CC4)c12)OC(C)(C)CC3	?	i	22.4%	-14.6%	?	-9.0%
O=C(Cc1ccc(Cl)cc1)Nc1ccncc1	11.6µM*	i	-9.5%	-19.4%	9.2µM*	-1.5%
Cc1nc(-c2ccc(C)c(S(=O)(=O)N3CCC(C(=O)NCc4ccc(Cl)cc4)CC3)c2)no1	?	i	-23.3%	-3.1%	?	-31.6%
CN(C)C(=O)[C@@H]1C[C@@H](Sc2nc3ccccc3[nH]2)CN1Cc1ccnc2ccccc12	16.4µM*	i	nt	nt	14.6µM*	nt
CN(C)c1nc(CN2CCCCC2c2cccnc2)nc2ccccc12 (stereo unspecified)	-1.7%	i	nt	nt	-0.2%	nt
C=CCN(CC=C)CCCOc1ccc(Br)cc1Cl	-3.5%	i	0.0%	4.3%	-14.6%	-32.6%
CN(C)S(=O)(=O)c1cccc(NC(=S)NC(=O)C2CCCCC2)c1	?	i	?	28.1%	18.4µM*	0.5%
CCn1cc(C(=O)NCCc2ccccc2)c(=O)c2cc(S(=O)(=O)N3CCc4ccccc4C3)ccc21	?	i	-21.5%	-14.5%	20.6µM*	-6.0%
COc1cc(SC)ccc1C(=O)N1CCN(S(=O)(=O)/C=C/c2ccccc2)CC1	?	i	-26.2%	-3.3%	-29.0%	-9.0%
CCCOC(=O)C(C)n1nnc2sc(-c3ccccc3)cc2c1=O (stereo unspecified)	?	i	?	5.3%	?	0.2%
CCOC(=O)CSc1nc2ccc(NC(=O)COc3ccccc3C)cc2s1	-14.2%	?	-23.8%	-13.8%	-22.9%	5.4%

From PubChem BioAssay
